The nature of experiment [1]: qHTS assay for small molecule agonists of the antioxidant response element (ARE) signaling pathway (AID 651741; active means well fitted activation curve with a large enough effect in the signal ratio; the % refers to the signal ratio; further: potency means the concentration at half of the fitted maximal effect; on activation: % of control where 0% means no effect). Put shortly: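 Quantitative HTS in HepG2 cells stably expressing an ARE-beta-lactamase reporter; 16 h compound exposure at 37 C, followed by 2 h room-temperature incubation with LiveBLAzer B/G FRET substrate and fluorescence measurement.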
The target of experiment [2] is Tumor necrosis factor (Homo sapiens) (UniProt P01375). Description: qHTS assay to identify small molecules that stimulate Tumor Necrosis Factor-alpha (TNF-alpha) secretion (AID 651757; active means well fitted curve in the direction sought with a large enough effect in the signal ratio; the % refers to the signal ratio; further: 0% is about no effect). Put shortly: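 THP-1 cells (3000/well) exposed to compounds 17 hrs at 37 C. Secreted TNF-alpha detected by HTRF with cryptate- and XL665-labeled anti-TNF-alpha antibodies after 3 hr at room temperature.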
Sequence of Tumor necrosis factor (Homo sapiens) (P01375 whole entry, looked up): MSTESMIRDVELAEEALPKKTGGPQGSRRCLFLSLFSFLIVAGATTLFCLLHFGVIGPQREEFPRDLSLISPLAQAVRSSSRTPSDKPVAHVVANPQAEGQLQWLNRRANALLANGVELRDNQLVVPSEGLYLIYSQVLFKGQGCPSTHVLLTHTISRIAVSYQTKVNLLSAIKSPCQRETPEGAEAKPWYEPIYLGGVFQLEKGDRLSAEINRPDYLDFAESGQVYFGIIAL
(In general: In qHTS, concentration-response curves come from the screen itself.)

A short description of experiment [3]: qHTS assay for environmental chemicals that activate the Aryl hydrocarbon Receptor (AhR) signaling pathway (AID 651777). Further: % of control where 0% means no effect; nearly all actives have a fitted effect of over 15% in size. Conditions: 1A2-DRE human hepatoma cells, luciferase, 24 h; activation: hits give high values. Put shortly: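 Induction of CYP1A2 transcription through AhR is detected by luciferase in 1A2-DRE hepatoma cells. Compounds or DMSO act for 24 hr at 37 C before a 30 min One-Glo step at room temperature.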

Experiment [4] has as its target Peroxisome proliferator-activated receptor alpha (Homo sapiens) (UniProt Q07869). Description: qHTS assay for small molecule agonists of the peroxisome proliferator-activated receptor alpha (PPARalpha) signaling pathway (AID 651778). Further: % of control where 0% means no effect. Conditions: PathHunter PPARalpha complementation, chemiluminescence, 6 h; max response: hits give high values. Put shortly: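 Chemiluminescence from complemented enzyme reported PPARalpha activation in cells after 6 hr of compound treatment at 37 C. The detection reagent was incubated for 60 min at room temperature, and compounds were scored as agonists.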

For experiment [5], the target named is Nuclear receptor ROR-gamma (Homo sapiens) (UniProt P51449). The experiment can be described thus: qHTS assay for small molecule antagonists of the retinoid-related orphan receptor gamma (ROR-gamma) signaling pathway (AID 651802). Further: nearly all actives have a fitted effect of over 60% in size. Further: potency means the concentration at half of the fitted maximal effect. Put shortly: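 CHO cells with TET-inducible ROR-gamma and RORE-luciferase reporter, dosed then doxycycline-induced. After 16 h at 37C, One-Glo luminescence read; decreased signal indicates antagonism.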
Sequence of Nuclear receptor ROR-gamma (Homo sapiens) (P51449 whole entry, looked up): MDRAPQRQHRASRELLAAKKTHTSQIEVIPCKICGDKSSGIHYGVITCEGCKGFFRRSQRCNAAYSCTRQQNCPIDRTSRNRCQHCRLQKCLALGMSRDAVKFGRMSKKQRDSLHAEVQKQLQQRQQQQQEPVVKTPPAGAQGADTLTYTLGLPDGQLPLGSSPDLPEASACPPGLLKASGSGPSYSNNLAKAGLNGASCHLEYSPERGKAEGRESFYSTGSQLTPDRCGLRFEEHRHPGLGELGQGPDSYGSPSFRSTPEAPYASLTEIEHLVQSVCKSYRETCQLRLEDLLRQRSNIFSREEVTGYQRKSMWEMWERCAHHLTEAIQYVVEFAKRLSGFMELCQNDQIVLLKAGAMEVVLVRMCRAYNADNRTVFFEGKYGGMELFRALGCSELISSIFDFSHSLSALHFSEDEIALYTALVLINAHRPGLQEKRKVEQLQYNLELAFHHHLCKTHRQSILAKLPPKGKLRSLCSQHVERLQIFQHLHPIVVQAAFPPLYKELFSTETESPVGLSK

Experiment [6] can be described thus: qHTS assay for small molecule antagonists of the retinoid-related orphan receptor gamma (ROR-gamma) signaling pathway - cell viability counter screen (AID 720652; active means well fitted curve in the direction sought with a large enough effect in the repeat runs; an effect the other way counts as inactive or inconclusive;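 further: compound exposure lasted 16 hr before ATP read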; further: potency means the concentration at half of the fitted maximal effect). Put shortly: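 CHO cells carrying TET-inducible ROR and RORE-luciferase reporter, plated 5 hr, then dosed with compound plus doxycycline. After 16 hr at 37 C, viability read as intracellular ATP by CellTiter-Glo luminescence.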

Experiment [7] in a line: qHTS assay for small molecule agonists of the antioxidant response element (ARE) signaling pathway measured by Nrf2-dependant transcriptional activity - cell viability counter screen (AID 720653; active means well fitted curve in the direction sought with a large enough effect in the repeat runs; an effect the other way counts as inactive or inconclusive; further: on the % scale 0 is the no-effect control and ±100 the full control effect). Conditions: ARE-bla HepG2 viability, CellTiter-Glo ATP luminescence, 16 h; hits give low values. Put shortly:
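Cytotoxicity counter screen: intracellular ATP quantified by CellTiter-Glo luminescence in the same ARE-bla HepG2 plates, after 16 h compound exposure and a 2 h beta-lactamase substrate step.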

Experiment [8] in a line: qHTS assay for small molecule activators of the p53 signaling pathway (AID 651743; active means well fitted activation curve with a large enough effect in the signal ratio, not every such curve was filed as active; the % refers to the signal ratio; further: potency means the concentration at half of the fitted maximal effect; on activation: series mostly up to about 92 µM; % of control where 0% means no effect). Particulars: HCT-116 p53RE-bla, beta-lactamase FRET ratio, 16 h; activation: hits give high values. Put shortly: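 Read-out is fluorescence intensity from the LiveBLAzer B/G FRET substrate, added for 2 hours at room temperature after HCT-116 p53RE-bla cells had been incubated with compounds for 16 hours at 37 C.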

Experiment [9] can be described thus: qHTS assay for small molecule activators of the nuclear factor-kappa B (NF-kB) signaling pathway (AID 651749; active means well fitted activation curve with a large enough effect in the signal ratio; the % refers to the signal ratio; further: series mostly up to about 77 µM; % of control where 0% means no effect). Particulars: NF-kB-bla ME-180 cells, beta-lactamase FRET ratio, 16 h; hits give high values. Put shortly: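 Readout: beta-lactamase reporter driven by an NF-kB response element, detected fluorescently as loss of FRET. Cells were the ME-180 line, treated 16 hr at 37C with pin-transferred compound.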

Experiment [10] can be described thus: qHTS assay for small molecule agonists of the antioxidant response element (ARE) signaling pathway measured by Nrf2-dependant transcriptional activity (AID 720636; active means well fitted curve in the direction sought with a large enough effect in the repeat runs; an effect the other way counts as inactive or inconclusive;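 further: HepG2 cells with an ARE-driven luciferase reporter; % of control where 0% means no effect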). Put shortly: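 We exposed ARE-luc HepG2 cells, seeded in assay medium with 1% dialyzed FBS and allowed 6 hr to adhere, to test compounds overnight (16 hr, 37 C) before measuring luciferase with ONE-Glo.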

Experiment [11] is described as follows: Cell Proliferation Assay against the TMD8 Cell Line (Caspase readout at 8 hrs) (AID 651713). Further: potency means the concentration at half of the fitted maximal effect. Put shortly: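 TMD8 cells in RPMI plus 5% FBS were treated with compound for 8 h at 37C. Caspase 3/7 activation was read by Caspase-Glo luminescence. Percent activity was scaled from DMSO (0%) to 9.2 uM bortezomib final (100%).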
Experiment [12] can be described thus: qHTS assay for small molecule disruptors of the mitochondrial membrane potential - 1 hr assay (AID 651754; calls by dose curve; further: potency means the concentration at half of the fitted maximal effect; nearly all actives have a fitted effect of over 35% in size). Put shortly: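 HepG2 cells, attached overnight, were exposed to compound for 1 hr at 37C, then stained 30 min with a potentiometric dye. Ratio of red aggregate (590nm) to green monomer (535nm) fluorescence reports membrane potential; collapse shifts signal toward green.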

The nature of experiment [13]: qHTS assay for small molecule disruptors of the mitochondrial membrane potential - 5 hr assay (AID 651755; calls by dose curve; further: nearly all actives have a fitted effect of over 40% in size; further: potency means the concentration at half of the fitted maximal effect). Put shortly: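 HepG2, 2,000 cells/well, overnight attach; cpd or DMSO 5 hr, 37C/5% CO2; Mito-MPS 30 min 37C; fluor 490/535 + 540/590 nm.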
Experiment [14] deals with Tyrosine-protein kinase Yes (Homo sapiens) (UniProt P07947). Description: qHTS for small molecule inhibitors of Yes1 kinase: Primary Screen (AID 686947).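 Further: plate controls were DMSO with enzyme for no effect and no-enzyme DMSO wells for full effect; nearly all actives have a fitted effect of over 60% in size.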 Put shortly: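 Yes1 (4 nM) preincubated 20 min with compound, then 60 min room-temperature reaction with 0.1 mM ATP and 0.3 mg/mL poly(E4Y) in pH 7.5 Tris, 10 mM MgCl2. ADP measured by ADP-Glo luminescence, normalised to enzyme/no-enzyme controls.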
Sequence of Tyrosine-protein kinase Yes (Homo sapiens) (P07947 whole entry, looked up): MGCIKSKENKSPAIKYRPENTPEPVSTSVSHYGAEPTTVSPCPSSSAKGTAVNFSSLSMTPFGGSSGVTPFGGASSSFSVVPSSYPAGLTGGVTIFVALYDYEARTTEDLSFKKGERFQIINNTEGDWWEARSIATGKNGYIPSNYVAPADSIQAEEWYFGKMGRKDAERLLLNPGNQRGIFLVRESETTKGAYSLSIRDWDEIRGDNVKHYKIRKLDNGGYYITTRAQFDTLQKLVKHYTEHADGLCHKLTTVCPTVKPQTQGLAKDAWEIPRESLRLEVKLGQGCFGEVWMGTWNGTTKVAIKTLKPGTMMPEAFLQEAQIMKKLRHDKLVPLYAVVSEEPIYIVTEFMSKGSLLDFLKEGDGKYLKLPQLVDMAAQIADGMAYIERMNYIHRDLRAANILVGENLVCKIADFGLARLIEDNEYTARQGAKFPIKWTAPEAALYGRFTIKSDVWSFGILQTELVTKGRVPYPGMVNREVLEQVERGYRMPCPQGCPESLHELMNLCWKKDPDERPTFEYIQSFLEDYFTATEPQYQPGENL

A short description of experiment [15]: qHTS for small molecule inhibitors of Yes1 kinase: Counter Assay (AID 686950).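 Further: no kinase present so only ADP-Glo detection of a fixed ADP amount is tested; luminescence from ADP-Glo reporting ADP in a fixed ATP and ADP mixture; series mostly up to about 77 µM; 0% = DMSO wells with ATP plus ADP and -100% = ATP-only wells without ADP.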 Put shortly:
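Luminescence read-out from ADP-Glo quantifies a fixed ADP amount (0.02 mM ADP with 0.08 mM ATP) after 60 min at room temperature; signal is normalized between DMSO wells with ATP/ADP and with 0.1 mM ATP alone.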

“And” between values parts separate entries of the source, which are not always exact repeats. Equal values may be shown once. Values without a mark were called inactive. Records with an inconclusive call do not appear. The source made the active and inactive calls. Unless noted, the call rests on the fitted dose curve; in most records, active means well fitted curve in the direction sought with a large enough effect; inconclusive means small, poorly fitted or top-dose-only effect, or another doubt; inactive means no such curve, though single readings can be large; an effect the other way counts as inactive or inconclusive.

Sequence of Peroxisome proliferator-activated receptor alpha (Homo sapiens) (Q07869 whole entry, looked up): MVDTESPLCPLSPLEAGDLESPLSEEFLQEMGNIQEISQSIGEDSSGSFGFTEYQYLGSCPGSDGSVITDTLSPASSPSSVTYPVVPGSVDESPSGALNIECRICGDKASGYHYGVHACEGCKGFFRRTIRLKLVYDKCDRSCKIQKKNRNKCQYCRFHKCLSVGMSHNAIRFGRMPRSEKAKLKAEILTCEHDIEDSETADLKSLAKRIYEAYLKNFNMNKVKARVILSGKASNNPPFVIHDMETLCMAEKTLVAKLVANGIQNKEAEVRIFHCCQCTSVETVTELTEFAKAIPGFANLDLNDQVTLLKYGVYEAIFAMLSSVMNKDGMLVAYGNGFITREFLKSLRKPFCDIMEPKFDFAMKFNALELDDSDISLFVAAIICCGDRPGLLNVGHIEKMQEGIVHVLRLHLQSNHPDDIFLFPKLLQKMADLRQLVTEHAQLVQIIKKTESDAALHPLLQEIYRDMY

For `C=C(CC)C(=O)c1ccc(OCC(=O)O)c(Cl)c1Cl`, the Potency in experiment [1] is 2.37 µM (active); in experiment [5], 37.6 µM (active). In [2], the compound was classed as inactive. In experiment [3], the activation was 2.74%. The figures for the max response in [4] and in experiment [7] were -4.86% and 6.68%, respectively. In addition, the Potency entry in [6] was “inactive”.

As for `Nc1ccc(C(=O)O)cc1`, the Potency result in [1], in [5], in [10] and in [6] was “inactive” throughout. The activation is -1.83% in experiment [8], 0.93% in experiment [9] and -0.596% in experiment [3]. The compound was classed as inactive in [2]. The max response in experiment [4] was 2.41%; in experiment [7], 2.28%.

As to `COc1cccc2c1C(=O)c1c(O)c3c(c(O)c1C2=O)C[C@@](O)(C(=O)CO)C[C@@H]3O[C@H]1C[C@H](N)[C@H](O)[C@H](C)O1`, the Potency in [11] was 3.32 µM (active); in experiment [8], 1.58 µM (active); in experiment [12] it was 2.66 µM (active); in experiment [13], 2.66 µM (active); in experiment [6], 23.7 µM (active). Moreover, the activation in experiment [9] is -4.76%; in experiment [3], 1.88%. Moreover, in [4], the max response was -6.93% and -6.66%. The outcome in [14] and in [15] was inactive. Moreover, in experiment [10], the Potency entry was “inactive”.

In the case of `O=C1OC(c2ccc(O)cc2)(c2ccc(O)cc2)c2ccccc21`, the Potency entry in experiment [1], in [10] and in experiment [6] was “inactive” in each case. Besides, the activation in [8] was 9.17% and -8.34%; in [9], -1.2% and -2.62%. The call in experiment [2] was inactive. Further, the max response in experiment [4] is -2.04% and -2.85%; in [7] it was 4.44% and -20.6%. The Potency in experiment [5] was 66.8 µM (active).

In the case of `O=C(O)CCCCC(=O)O`, the Potency entry in [1], in experiment [10] and in [6] was “inactive” throughout. Moreover, the activation was -1.12% in experiment [8], 1% in experiment [9] and 0.177% in experiment [3]. Besides, the outcome in experiment [2] was inactive. Further, the max response in experiment [4] is -5.15%; in [7], 6.35%.

Take `CC(O)(P(=O)(O)O)P(=O)(O)O`: the Potency result in experiment [1] and in experiment [10] was “inactive” throughout. In addition, the activation in experiment [3] is 0.149%. For the same compound, the max response in experiment [4] is 0.583%; in experiment [7] it was -6.37%.

Regarding `CC(C)(C)CC(C)(C)c1ccc(OCCOCC[N+](C)(C)Cc2ccccc2)cc1`, the activation in experiment [8] is 20.5%; in experiment [3] it was 2.85% and 2.84%. The Potency entry in experiment [13] and in experiment [6] was “inactive” in each case. In addition, the result in experiment [2] was inactive. In experiment [4], the max response was -0.283% and 4.47%.

Values taken from PubChem BioAssay (NCATS).
